# Inconclusive results are not listed. The source made the active and inactive calls. Calls follow the shape of the dose curve; as a rule, active = well fitted inhibition curve with a large enough effect; inconclusive = small, poorly fitted or top-dose-only effect; inactive = flat fitted curve, though single readings scatter.
# Tested on: CRL-7250
# Assay: Cytotoxic Profiling of Annotated Libraries Using Quantitative High-Throughput Screening (AID 1296008); also: nearly all actives have a fitted effect of over 60% in size
# Details: Five cell lines viability, CellTiter-Glo ATP luminescence, 48-72 h; max response: hits give low values
# Summary of the method: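 Compounds were pin-transferred onto cells and incubated 48 or 72 hr at 37 degree Celsius, 95% humidity. CellTiter-Glo was added, plates sat 10 min at room temperature, then ATP-coupled luminescence was imaged as the viability read-out.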
# % is scaled to controls: 0 for no effect and ±100 for the full control effect; potency is read from the fitted curve at half-maximal effect.
SMILES,Potency,max response,outcome
C=C1C(=O)OC2C1CCC(=C)C1CC(OC(C)=O)C(=C)C12 (stereo not given),18.4 µM (active),,
O=S(=O)(c1ccc(S(=O)(=O)n2cnc3ccccc32)cc1)N1CCCCCC1,,-2.18% (inactive),
COc1c2c(c(C)c3c1C(=O)OC3)O[C@@]1(C)CC(O)C(C(C)(C)O)[C@](C)(CCC(=O)O)[C@H]1C2 (stereo not given in full),,,inactive
CC[C@H](C)[C@H](NC(=O)[C@H]([C@@H](C)CC)N(C)C(C)=O)C(=O)N[C@H](C(=O)N[C@@H](CC(C)C)C(=O)[C@@]1(C)CO1)[C@@H](C)O,0.0291 µM (active),,
COCCOc1cnc2ccn([C@H](C)c3nnc4c(F)cc(-c5cnn(C)c5)cn34)c(=O)c2c1,,,inactive
C=C(C)[C@@H]1CC[C@]2(C)CC[C@]3(C)[C@H](CC[C@@H]4[C@@]5(C)CC[C@@H](O)C(C)(C)[C@@H]5CC[C@]43C)[C@@H]12,,-1.57% (inactive),
O=C(Nc1ccc(S(=O)(=O)Nc2nccs2)cc1)C(c1ccccc1)c1ccccc1,,-0.59% (inactive),
CCC(C)C(=O)O[C@H]1CCC=C2C=C[C@H](C)[C@H](CC[C@@H](O)C[C@@H](O)CC(=O)O)[C@H]21 (stereo not given in full),7.96 µM (active),,
CC1(C)CC[C@]2(C(=O)O)CC[C@]3(C)C(=CCC4[C@@]5(C)CC[C@H](O[C@@H]6O[C@H](C(=O)O)[C@@H](O[C@@H]7OC[C@@H](O)[C@H](O)[C@H]7O)[C@H](O)[C@H]6O)C(C)(C)C5CC[C@]43C)C2C1O (stereo not given in full),,4.1% (inactive),
Nc1nc(-n2cc(C(=O)O)c(=O)c3cc(F)c(N4CC(O)C4)c(Cl)c32)c(F)cc1F,,-9.26% (inactive),
